# Bioassay records from PubChem BioAssay.
# TLR9-MyD88 block – blocks human TLR9 binding to MyD88; inhibition, % at 4.98 µM; CHO BLA complementation TLR9-MyD88, CCF4 FRET ratio; 340,000 tested, 0.21% active; Q9NR96+Q99836; AID 504734;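 active = inhibition above the mean over all tested compounds plus 3 SD, cut at about 21% in these data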
# ABHD5 PLIN5 PPI – inhibitors of human ABHD5-perilipin-5 interaction; Q00G26+Q8WTS1; Split G. princeps luciferase complementation, luminescence, 4 h; inhibition, % at 4 µM; 360,000 tested, 0.78% active;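 active = inhibition above the mean inhibition across every tested compound plus 3 SD, cut at about 22% in these data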
# Target sequence (Q00G26 whole entry, looked up): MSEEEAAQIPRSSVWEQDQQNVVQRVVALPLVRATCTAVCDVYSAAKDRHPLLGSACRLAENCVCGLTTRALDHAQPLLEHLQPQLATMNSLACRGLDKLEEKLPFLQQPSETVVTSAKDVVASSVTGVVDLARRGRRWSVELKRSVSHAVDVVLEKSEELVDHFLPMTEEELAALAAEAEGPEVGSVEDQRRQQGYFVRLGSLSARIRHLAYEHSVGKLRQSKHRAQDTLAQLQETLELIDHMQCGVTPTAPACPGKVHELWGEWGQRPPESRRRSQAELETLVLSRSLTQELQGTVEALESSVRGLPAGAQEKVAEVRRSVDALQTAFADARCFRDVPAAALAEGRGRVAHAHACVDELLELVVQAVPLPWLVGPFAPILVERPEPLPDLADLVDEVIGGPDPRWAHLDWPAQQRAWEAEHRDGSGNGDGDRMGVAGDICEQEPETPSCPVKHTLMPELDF
# Target sequence (Q8WTS1 whole entry, looked up): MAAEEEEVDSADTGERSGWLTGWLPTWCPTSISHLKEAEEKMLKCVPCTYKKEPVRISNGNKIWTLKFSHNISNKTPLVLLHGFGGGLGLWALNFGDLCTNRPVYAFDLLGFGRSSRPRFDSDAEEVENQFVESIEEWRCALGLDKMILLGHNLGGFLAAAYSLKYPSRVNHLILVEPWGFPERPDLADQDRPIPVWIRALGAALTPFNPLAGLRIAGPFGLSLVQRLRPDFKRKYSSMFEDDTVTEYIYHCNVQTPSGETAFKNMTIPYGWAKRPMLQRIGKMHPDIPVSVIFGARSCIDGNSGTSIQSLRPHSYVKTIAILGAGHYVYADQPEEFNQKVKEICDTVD
# HTR2A ag – activates the mouse 5-HT2A serotonin receptor; CHO-K1 mHTR2A beta-arrestin complementation, luminescence; percent of 30 µM serotonin response; activation, % at 7.6 µM; 360,000 tested, 0.66% active;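 active = activation above a run cutoff, the mean activation of all tested compounds plus 3 SD, cut at about 14% in these data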
# CRFR2-BP antag – antagonists of CRF-binding protein/CRF-R2 receptor complex | HEK293 CRF-R2/CRF-BP, CRF-induced calcium fluorescence | inhibition, % at 11.8 µM | 350,000 tested, 0.59% active | AID 588475;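 active = inhibition of the ligand-induced calcium signal above about 50% at the single tested concentration, limit read from the data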
# NOD2-RIPK2 inh – blocks binding of human NOD2 to RIPK2; O43353; inhibition, % at 4.98 µM; CHO BLA complementation NOD2-RIPK2, CCF4 ratio; AID 624267; 360,000 tested, 0.38% active; in the data active = inhibition above about 21%
# TLR4-MyD88 BLA – inhibitors of human TLR4-MyD88 binding; HeLa CL3-4 TLR4/MyD88 BLA complementation, FRET ratio; O00206+Q99836; inhibition, % at 8.4 µM; 200,000 tested, 0.18% active; in the data active = inhibition above about 25%
# A number is an active result; 0 = inactive; - = no result shown. Hits are enriched below; roughly 2.4% of the tested compounds scored in any of these assays.
SMILES,TLR9-MyD88 block,ABHD5 PLIN5 PPI,HTR2A ag,CRFR2-BP antag,NOD2-RIPK2 inh,TLR4-MyD88 BLA
c1ccc(C2CC(c3cccs3)Nc3nnnn32)cc1 (stereo not drawn),0,0,0,0,0,0
CC(C)NC(=O)CN1C(=O)CSc2ccc(S(=O)(=O)N3CCCC3)cc21,0,0,0,64.3,0,-
COc1ccc(-c2ccc(CN3C(C)C(=O)N(Cc4cn(Cc5ccco5)nn4)CCS3(=O)=O)cc2)cc1 (stereo not drawn),0,0,0,69,0,-
O=C(Nc1nnc(S(=O)(=O)N2CCCCC2)s1)c1ccc(Cl)cc1,0,0,0,71,0,-
Cn1nc(C(C)(C)C)cc1NC(=O)C1(C)CCN1C(=O)c1ccccc1CCc1ccccc1 (stereo not drawn),-,0,0,-,0,-
COc1ccc(CCC(=O)O)c(C(CC(=O)O)C(=O)O)c1OS(=O)(=O)c1ccc(C)cc1 (stereo not drawn),0,0,0,0,0,-
CSc1ccccc1OCc1cc(C(=O)NCc2csc(C(C)C)n2)no1,0,0,0,105,0,-
COc1ccc(NC(=O)C(c2ccncc2)n2c(=O)c(-c3ccccc3)nc3ccccc32)cc1 (stereo not drawn),-,0,0,-,0,-
O=C(Cc1c(O)c2ccccc2[nH]c1=O)OC1CCCCC1,0,0,0,67,0,0
COc1ccccc1C(=O)Nc1nnc([C@H]2C[C@H](O)[C@@H](CO)O2)s1,-,0,0,-,0,-
Cc1ccc(OCCOC(=O)Cn2nc(C)c([N+](=O)[O-])c2C)cc1,0,0,0,54,0,0
CN(C)C(=O)C1CC(=O)OC12CCCCC2 (stereo not drawn),0,0,0,114,0,-
CCCCNC(=O)c1nc(C2CCN(S(=O)(=O)c3c(OC)cccc3OC)CC2)oc1-c1ccccc1,-,0,0,-,0,-
N#Cc1ccsc1NC(=O)c1ccc(Cl)c([N+](=O)[O-])c1,0,0,0,72,0,-
CN(C)CCCNC(=O)C[C@H]1C[C@H](C(=O)N2CCOCC2)[C@@]2(C)c3[nH]c4ccc(Cl)cc4c3CCN2C1=O,0,0,0,95.4,0,-
CC(O)(c1ccc(F)c(F)c1)c1nc(-c2cc3ccccc3o2)cs1 (stereo not drawn),-,0,0,-,0,-
COc1ccc(-c2csc(C(C)(O)c3cccc(F)c3)n2)cn1 (stereo not drawn),-,0,0,-,0,-
Cc1ccccc1NC(=O)CSc1nnc(-c2ccco2)c(-c2ccco2)n1,0,0,0,0,0,0
O=c1[nH]c(/C=C\c2ccc(O)c(O)c2)nc(O)c1[N+](=O)[O-],0,0,0,0,0,-
COC(=O)c1sc(-c2ccc(C(C)(C)C)cc2)cc1NC(=O)COCC(=O)O,-,0,0,60,0,-
CCOC(=O)[C@]12Cc3c(cc(OC)c(OC)c3OC)[C@H]1N(Cc1ccccc1)C(=O)c1cc(OC)ccc12,-,0,0,-,0,-
O=c1cc(CN2CCN(Cc3ccccc3)CC2)c2cc(O)ccc2o1,0,0,0,85,0,-
O=C1c2ccccc2OC2(C=Cc3ccccc3O2)N1Cc1ccccc1 (stereo not drawn),0,0,0,56,0,0
CCCCCCCCCn1c2c(c(=N)c3c1CCC3)CCCC2,-,0,0,0,24,0
CC(=O)c1cccc(Nc2c3c(nc4ccccc24)CCC3)c1,0,0,0,0,0,-
SMILES,TLR9-MyD88 block,ABHD5 PLIN5 PPI,HTR2A ag,CRFR2-BP antag,NOD2-RIPK2 inh,TLR4-MyD88 BLA
O=C(C[C@H]1C[C@H](C(=O)N2CCCCC2)[C@@]2(CCc3ccccc3)c3[nH]c4ccc(Cl)cc4c3CCN2C1=O)NCCc1ccccn1,0,0,0,0,0,-
CCCCCCCCCCn1c2c(c(=N)c3c1CCC3)CCC2,0,23,0,0,0,0
Cc1ccccc1CC(=O)N1CCN(S(=O)(=O)c2ccc(Cl)s2)CC1,0,0,0,0,0,-
O=C(CSc1nnc(-c2ccco2)c(-c2ccco2)n1)Nc1ccccc1,0,26,0,0,0,0
CSc1nc2ncnc(N)c2[nH]1,-,0,0,0,0,-
COc1cc(OC)cc(C(=O)Nc2ccc(S(=O)(=O)Nc3cnc4ccccc4n3)cc2)c1,-,0,0,65,0,-
COC(=O)C[C@@H]1C=C[C@H](NC(=O)Nc2ccc(OC)cc2)[C@@H](CO)O1,-,0,0,-,0,-
CN(C)CCCNC(=O)c1ccccn1,0,0,0,0,0,0
CC(=O)NC(C)(c1ccccc1)c1nc(-c2ccc(F)c(Cl)c2)cs1 (stereo not drawn),-,0,0,-,0,-
CCOC(=O)c1c(-c2ccc(OC)cc2)csc1NC(=O)CNCc1ccco1,0,0,0,78,0,0
C[C@@H]1CCCCO[C@@H](CN(C)CC2CC2)[C@@H](C)CN([C@H](C)CO)C(=O)c2cc(N(C)C)ccc2O1,0,0,0,66,0,-
COc1ccc(-c2ccc(/C=N/NC(=O)Cc3nnc(N)s3)o2)cc1Cl,-,0,0,55,0,-
COC(=O)[C@]12CCCCC=C1N(CCC1=CCCCC1)C(=O)[C@H](CC(=O)NCCCN1CCCC1=O)C2,-,0,0,-,0,-
CSc1ccc(/C=C/C(=O)N2CCN(c3ccccn3)CC2)cc1,0,0,0,92,0,-
O=C(Nc1ccc2c(c1)OCCO2)C(c1ccccc1)n1c(=O)c(-c2ccco2)nc2ccccc21 (stereo not drawn),-,0,0,-,0,-
COc1cc(C[C@H](C)[C@H](C)Cc2ccc3c(c2)OCO3)ccc1O,0,0,0,59,0,-
O=C(c1cc(C2CCCCN2S(=O)(=O)Cc2ccccc2)on1)N1CCOCC1 (stereo not drawn),-,0,0,-,0,-
CCCCCCCCCCCC(=O)NC(Cc1ccc(OC)c([N+](=O)[O-])c1)C(=O)O (stereo not drawn),0,0,0,55,0,-
Cc1ccc(N2CC(C(=O)NC3CCC(C)CC3)CC2=O)cc1 (stereo not drawn),0,0,0,67,0,-
COc1ccccc1C(=O)NCCC(=O)N1CCN(c2ccccc2O)CC1,0,0,0,71,0,-
CCOc1ccccc1N1CCN(C(=O)Cc2ccc(S(=O)(=O)N3CCOCC3)s2)CC1,0,0,0,101.2,0,-
C#CCOCCOCCOCCNc1nc(N2CCN(C(=O)CCCCCCCCCCNC(=O)Cn3cc(C[C@@H](C)O)nn3)CC2)nc(N2CCN(C(=O)CCCCCCCCCCNC(=O)[C@@H]([C@H](C)CC)n3cc(CCCCCN)nn3)CC2)n1,0,55,0,0,0,-
